The text below walks through data of article PMC7862700, “An all-to-all approach to the identification of sequence-specific readers for epigenetic DNA modifications on cytosine”.

What all share (experiment): DAPPL (digital affinity profiling via proximity ligation, sequencing); 10 mM Tris-HCl pH 7.5, 50 mM NaCl, 1 mM DTT, 4% glycerol, room temperature, 30 min; GST-TFs on glutathione beads, 16-mer random dsDNA library, 0.1% formaldehyde crosslink after washing; high values mean tight binding
Common to all, as to conditions: protein: recombinant; tags: N-terminal GST; dsDNA, one strand shown

One test has as its target T1, FLI1 (Homo sapiens, UniProt Q01543 1-452).
T1 sequence: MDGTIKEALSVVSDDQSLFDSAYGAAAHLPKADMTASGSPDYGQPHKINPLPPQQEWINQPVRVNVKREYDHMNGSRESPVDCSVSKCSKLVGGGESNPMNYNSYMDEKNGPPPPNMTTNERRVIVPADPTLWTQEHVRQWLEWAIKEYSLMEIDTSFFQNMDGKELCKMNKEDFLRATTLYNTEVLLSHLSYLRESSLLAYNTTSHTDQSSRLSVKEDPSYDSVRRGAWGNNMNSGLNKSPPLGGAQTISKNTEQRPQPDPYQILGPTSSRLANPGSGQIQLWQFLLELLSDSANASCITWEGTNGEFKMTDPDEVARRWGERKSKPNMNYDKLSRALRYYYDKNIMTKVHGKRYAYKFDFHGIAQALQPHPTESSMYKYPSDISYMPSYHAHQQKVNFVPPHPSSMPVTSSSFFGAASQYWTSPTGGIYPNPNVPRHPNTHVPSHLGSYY
Summed up:
(§1)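 Each value of binding signal is a hexamer's read frequency for a factor divided by the same hexamer's frequency in the tag-only sample. Barcoded, bead-captured GST fusions of human transcription factors made in yeast were pooled with that sample and incubated with 200 nmole of a random double-stranded 16-mer DNA library in Tris/NaCl/DTT/glycerol buffer at room temperature for 30 min. Washing, 0.1% formaldehyde crosslinking, proximity ligation, PCR and Illumina NextSeq500 sequencing followed.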

Another test deals with T2, ELK1 (Homo sapiens, UniProt P19419 1-428).
T2 sequence: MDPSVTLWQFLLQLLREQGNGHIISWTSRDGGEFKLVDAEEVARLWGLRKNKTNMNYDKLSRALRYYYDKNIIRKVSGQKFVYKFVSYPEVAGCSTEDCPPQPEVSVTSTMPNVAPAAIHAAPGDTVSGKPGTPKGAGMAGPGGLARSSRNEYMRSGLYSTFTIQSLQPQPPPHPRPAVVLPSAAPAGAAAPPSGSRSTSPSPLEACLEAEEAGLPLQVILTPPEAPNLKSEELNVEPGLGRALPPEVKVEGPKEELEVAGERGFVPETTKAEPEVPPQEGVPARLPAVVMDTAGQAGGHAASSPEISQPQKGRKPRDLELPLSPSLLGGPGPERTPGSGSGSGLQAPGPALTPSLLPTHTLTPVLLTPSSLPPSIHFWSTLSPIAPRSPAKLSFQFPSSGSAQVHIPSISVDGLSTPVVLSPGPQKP
Summed up:
as §1

For a further test, the target named is T3, GABPA (Homo sapiens, UniProt Q06546 1-454).
T3 sequence: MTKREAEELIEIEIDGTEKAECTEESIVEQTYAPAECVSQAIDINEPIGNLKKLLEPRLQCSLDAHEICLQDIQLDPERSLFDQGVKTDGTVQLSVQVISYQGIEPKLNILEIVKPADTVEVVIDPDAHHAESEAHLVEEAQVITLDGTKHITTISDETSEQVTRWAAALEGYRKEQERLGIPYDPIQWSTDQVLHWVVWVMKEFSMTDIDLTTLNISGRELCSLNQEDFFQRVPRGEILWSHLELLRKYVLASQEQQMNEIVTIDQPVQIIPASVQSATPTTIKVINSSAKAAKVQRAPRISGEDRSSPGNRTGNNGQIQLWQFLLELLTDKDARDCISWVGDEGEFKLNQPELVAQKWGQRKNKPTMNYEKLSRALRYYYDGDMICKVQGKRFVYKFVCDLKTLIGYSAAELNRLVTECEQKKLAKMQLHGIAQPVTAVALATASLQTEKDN
A digest of the protocol:
as §1

A further test concerns the target T4, ERG (Homo sapiens, UniProt P11308 1-479).
T4 sequence: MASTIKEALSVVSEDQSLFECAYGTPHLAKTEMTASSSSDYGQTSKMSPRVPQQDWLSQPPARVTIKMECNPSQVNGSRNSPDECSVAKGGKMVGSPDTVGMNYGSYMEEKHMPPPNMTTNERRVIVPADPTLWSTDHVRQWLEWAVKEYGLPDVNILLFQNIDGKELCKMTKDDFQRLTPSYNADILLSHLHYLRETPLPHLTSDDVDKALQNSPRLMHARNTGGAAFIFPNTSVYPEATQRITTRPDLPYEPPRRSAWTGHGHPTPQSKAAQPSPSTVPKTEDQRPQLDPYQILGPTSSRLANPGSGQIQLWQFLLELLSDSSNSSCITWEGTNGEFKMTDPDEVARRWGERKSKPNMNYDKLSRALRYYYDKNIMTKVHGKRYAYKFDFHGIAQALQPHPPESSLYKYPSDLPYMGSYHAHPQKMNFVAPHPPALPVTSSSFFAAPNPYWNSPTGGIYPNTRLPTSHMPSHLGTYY
A digest of the protocol: as §1

Another test concerns the target ELF1 (Homo sapiens, UniProt P32519 1-619). Summed up:
as §1

The target in another test is T5, EHF (Homo sapiens, UniProt Q9NZC4 1-300).
T5 sequence: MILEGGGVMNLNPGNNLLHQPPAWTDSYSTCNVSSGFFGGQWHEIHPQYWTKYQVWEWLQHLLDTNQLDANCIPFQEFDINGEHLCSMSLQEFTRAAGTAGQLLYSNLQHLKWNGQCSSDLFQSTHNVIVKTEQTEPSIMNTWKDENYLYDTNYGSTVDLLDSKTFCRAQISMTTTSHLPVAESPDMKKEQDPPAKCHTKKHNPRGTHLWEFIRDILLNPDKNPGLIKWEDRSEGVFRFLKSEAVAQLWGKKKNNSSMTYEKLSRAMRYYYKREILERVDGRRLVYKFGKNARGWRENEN
A digest of the protocol: as §1

For a further test, the target named is SPI1 (Homo sapiens, UniProt P17947 1-270). Summed up: as §1
For the next test, the target named is SPIB (Homo sapiens, UniProt Q01892 1-262). Summed up: as §1
Chain of SPIB (Q01892 whole entry): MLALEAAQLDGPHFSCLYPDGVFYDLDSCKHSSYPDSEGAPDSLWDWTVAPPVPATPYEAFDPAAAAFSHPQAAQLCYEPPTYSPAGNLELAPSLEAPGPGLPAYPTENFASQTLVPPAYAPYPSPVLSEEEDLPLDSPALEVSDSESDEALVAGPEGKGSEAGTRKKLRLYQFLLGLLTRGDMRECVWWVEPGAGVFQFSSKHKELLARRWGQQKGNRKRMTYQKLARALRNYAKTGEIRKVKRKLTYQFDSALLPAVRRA
A further test deals with T6, ELK3 (Homo sapiens, UniProt P41970 1-407).
T6 sequence: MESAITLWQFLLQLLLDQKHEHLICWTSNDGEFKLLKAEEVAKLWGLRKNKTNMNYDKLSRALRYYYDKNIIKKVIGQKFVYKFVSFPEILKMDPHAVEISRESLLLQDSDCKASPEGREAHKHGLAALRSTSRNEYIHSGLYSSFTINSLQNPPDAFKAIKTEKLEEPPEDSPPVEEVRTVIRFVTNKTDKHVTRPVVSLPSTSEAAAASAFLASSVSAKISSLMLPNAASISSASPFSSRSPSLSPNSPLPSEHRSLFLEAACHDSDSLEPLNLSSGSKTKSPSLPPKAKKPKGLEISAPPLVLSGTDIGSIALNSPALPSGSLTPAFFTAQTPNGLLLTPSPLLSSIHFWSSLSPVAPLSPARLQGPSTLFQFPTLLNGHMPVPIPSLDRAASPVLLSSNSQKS
A digest of the protocol: as §1

The next test has as its target T7, FEV (Homo sapiens, UniProt Q99581 1-238).
T7 sequence: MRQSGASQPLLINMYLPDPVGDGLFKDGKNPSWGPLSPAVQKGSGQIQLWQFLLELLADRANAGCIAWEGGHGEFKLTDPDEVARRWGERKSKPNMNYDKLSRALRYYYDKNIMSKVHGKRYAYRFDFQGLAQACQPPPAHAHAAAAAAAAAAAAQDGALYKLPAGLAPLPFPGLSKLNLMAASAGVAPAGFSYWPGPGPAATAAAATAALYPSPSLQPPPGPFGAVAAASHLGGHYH
A digest of the protocol:
as §1

Another test addresses ETV5 (Homo sapiens, UniProt P41161 1-510). A digest of the protocol: as §1
The next test deals with T8, SPIC (Homo sapiens, UniProt Q8N5J4 1-248).
T8 sequence: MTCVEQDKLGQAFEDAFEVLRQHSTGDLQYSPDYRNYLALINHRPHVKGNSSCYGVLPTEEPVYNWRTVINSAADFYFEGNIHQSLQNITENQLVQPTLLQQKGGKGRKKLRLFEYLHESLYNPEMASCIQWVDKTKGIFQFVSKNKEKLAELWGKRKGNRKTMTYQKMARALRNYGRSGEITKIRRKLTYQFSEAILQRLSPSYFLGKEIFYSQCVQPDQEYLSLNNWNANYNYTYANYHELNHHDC
Summed up:
as §1

Another test has as its target ELF4 (Homo sapiens, UniProt Q99607 1-663). Summed up:
as §1

Another test addresses T9, ELK4 (Homo sapiens, UniProt P28324-2 1-405).
T9 sequence: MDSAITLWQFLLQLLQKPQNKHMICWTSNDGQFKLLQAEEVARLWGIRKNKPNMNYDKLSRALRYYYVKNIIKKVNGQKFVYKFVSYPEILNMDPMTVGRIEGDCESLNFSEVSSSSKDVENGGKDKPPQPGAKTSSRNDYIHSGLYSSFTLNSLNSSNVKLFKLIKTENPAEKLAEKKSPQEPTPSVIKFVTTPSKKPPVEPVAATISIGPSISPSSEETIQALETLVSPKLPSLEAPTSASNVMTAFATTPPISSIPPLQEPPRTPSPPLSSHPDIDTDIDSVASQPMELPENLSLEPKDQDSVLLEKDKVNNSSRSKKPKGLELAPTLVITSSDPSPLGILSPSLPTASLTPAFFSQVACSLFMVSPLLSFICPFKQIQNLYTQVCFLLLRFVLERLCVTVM
Summed up:
as §1

The target of the next test is T10, ETV2 (Homo sapiens, UniProt O00321 1-342).
T10 sequence: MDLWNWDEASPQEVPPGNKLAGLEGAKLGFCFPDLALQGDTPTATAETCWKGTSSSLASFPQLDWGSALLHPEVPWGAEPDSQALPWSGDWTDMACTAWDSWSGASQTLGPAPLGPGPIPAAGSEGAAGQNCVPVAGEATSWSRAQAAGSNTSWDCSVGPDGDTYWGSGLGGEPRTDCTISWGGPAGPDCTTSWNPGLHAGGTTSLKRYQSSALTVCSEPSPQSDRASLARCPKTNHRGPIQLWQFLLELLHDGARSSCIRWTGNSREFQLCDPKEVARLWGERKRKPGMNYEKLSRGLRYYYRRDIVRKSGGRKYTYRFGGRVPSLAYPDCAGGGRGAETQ
Summed up:
as §1

In another test the target is T11, ELF3 (Homo sapiens, UniProt P78545 1-371).
T11 sequence: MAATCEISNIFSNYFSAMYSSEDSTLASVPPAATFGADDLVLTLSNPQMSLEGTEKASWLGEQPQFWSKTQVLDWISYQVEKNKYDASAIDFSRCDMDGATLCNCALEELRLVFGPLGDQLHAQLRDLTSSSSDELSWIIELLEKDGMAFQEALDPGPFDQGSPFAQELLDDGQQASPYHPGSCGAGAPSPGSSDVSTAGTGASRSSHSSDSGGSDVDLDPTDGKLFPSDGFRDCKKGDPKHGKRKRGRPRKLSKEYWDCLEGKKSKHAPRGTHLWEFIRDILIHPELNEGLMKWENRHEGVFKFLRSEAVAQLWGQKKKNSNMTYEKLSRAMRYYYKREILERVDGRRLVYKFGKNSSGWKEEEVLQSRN
Summed up:
as §1

In a further test the target is ETV1 (Homo sapiens, UniProt P50549 1-477). A digest of the protocol:
as §1

Chain of ETV5 (P41161 whole entry): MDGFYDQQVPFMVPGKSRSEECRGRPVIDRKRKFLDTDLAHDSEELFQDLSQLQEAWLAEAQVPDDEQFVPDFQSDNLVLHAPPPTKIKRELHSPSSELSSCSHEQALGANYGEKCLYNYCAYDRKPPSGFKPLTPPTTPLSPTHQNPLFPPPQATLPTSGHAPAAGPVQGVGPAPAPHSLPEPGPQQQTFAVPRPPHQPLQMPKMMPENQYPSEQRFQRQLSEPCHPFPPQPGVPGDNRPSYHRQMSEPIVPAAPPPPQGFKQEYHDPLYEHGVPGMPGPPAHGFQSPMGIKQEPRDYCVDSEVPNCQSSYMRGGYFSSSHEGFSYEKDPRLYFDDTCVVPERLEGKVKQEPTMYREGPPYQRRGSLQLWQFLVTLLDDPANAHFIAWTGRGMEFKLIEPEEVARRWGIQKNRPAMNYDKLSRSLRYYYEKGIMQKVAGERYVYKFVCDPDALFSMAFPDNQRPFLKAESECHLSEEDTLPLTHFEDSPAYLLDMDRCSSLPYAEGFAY
Chain of ELF4 (Q99607 whole entry): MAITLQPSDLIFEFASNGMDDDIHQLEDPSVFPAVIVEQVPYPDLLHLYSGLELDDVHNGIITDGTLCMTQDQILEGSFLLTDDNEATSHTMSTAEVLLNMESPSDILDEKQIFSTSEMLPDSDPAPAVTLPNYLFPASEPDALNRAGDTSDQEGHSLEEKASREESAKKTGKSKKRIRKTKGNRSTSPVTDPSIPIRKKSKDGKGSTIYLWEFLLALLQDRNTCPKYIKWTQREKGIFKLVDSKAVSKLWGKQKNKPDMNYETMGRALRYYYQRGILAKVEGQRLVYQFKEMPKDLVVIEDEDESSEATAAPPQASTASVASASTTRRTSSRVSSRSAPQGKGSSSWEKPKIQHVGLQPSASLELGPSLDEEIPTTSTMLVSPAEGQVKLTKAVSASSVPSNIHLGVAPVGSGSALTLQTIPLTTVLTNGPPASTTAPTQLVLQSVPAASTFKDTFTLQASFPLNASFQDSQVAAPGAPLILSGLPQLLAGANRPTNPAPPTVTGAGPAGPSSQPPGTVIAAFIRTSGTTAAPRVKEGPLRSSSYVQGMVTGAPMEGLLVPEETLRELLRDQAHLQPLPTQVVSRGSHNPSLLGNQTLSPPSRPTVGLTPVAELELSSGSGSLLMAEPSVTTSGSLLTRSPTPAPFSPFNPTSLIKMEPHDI
Chain of ETV1 (P50549 whole entry): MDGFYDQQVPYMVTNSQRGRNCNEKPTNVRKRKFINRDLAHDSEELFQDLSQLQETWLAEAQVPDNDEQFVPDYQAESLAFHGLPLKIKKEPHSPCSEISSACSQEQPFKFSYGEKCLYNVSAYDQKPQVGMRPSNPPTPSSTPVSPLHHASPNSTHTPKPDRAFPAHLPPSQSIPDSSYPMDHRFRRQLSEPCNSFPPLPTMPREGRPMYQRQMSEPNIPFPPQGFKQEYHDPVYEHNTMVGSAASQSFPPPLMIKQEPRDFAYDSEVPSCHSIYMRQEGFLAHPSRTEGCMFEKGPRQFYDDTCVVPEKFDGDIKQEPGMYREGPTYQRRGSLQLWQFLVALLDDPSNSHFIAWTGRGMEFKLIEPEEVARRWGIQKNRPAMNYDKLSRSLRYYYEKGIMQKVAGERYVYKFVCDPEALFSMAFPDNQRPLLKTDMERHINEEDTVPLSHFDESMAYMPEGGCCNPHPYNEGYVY
Chain of ELF1 (P32519 whole entry): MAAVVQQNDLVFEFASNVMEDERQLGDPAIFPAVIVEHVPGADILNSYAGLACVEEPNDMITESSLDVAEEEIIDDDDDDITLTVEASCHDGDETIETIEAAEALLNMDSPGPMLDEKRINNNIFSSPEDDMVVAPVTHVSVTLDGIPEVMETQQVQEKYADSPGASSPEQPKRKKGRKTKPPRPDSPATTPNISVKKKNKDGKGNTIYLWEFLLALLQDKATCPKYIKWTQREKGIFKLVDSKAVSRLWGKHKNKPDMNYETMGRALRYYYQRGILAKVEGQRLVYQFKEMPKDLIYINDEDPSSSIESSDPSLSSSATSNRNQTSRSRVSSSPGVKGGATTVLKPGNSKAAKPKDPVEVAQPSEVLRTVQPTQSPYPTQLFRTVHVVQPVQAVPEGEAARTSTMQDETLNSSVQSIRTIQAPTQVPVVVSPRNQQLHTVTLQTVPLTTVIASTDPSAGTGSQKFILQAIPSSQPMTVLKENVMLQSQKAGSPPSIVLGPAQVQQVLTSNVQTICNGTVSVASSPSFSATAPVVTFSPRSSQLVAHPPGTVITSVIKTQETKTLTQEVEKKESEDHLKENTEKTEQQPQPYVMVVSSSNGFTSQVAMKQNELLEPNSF

For CGCCCC, the binding signal is 1.12 fold enrichment (6-mer frequency, TF over GST control) with FLI1; 1.17 fold enrichment (6-mer frequency, TF over GST control) in the test with ELK1; 1.11 fold enrichment (6-mer frequency, TF over GST control) in the test with GABPA; 1.14 fold enrichment (6-mer frequency, TF over GST control) with ERG; 1.22 fold enrichment (6-mer frequency, TF over GST control) with ELF1; 1.19 fold enrichment (6-mer frequency, TF over GST control) with EHF. Also, the binding signal with SPI1 was 1.18 fold enrichment (6-mer frequency, TF over GST control); in the test with SPIB it was 1.1 fold enrichment (6-mer frequency, TF over GST control); with ELK3, 1.18 fold enrichment (6-mer frequency, TF over GST control); with FEV, 1.21 fold enrichment (6-mer frequency, TF over GST control); with ETV5 it was 1.23 fold enrichment (6-mer frequency, TF over GST control); in the test with SPIC, 1.24 fold enrichment (6-mer frequency, TF over GST control). Moreover, the binding signal was 1.28 fold enrichment (6-mer frequency, TF over GST control) in the test with ELF4; 1.06 fold enrichment (6-mer frequency, TF over GST control) with ELK4; 1.02 fold enrichment (6-mer frequency, TF over GST control) with ETV2; 1.09 fold enrichment (6-mer frequency, TF over GST control) with ELF3; 1.25 fold enrichment (6-mer frequency, TF over GST control) in the test with ETV1.
